Measured values from the supplement of paper PMC4466140.

Assays:
Assay in all cases: SPOT peptide array binding signal intensity (averaged, normalized) (arbitrary units (background-subtracted, floor 0; scale differs between SH3 domains)); higher = stronger binding of the SH3 domain to the peptide
AgAbp1 = biological target: AgAbp1
In short: (§1)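 Spot intensities were captured after detection with anti-GST antibody, an HRP-linked anti-mouse secondary and luminol, and quantified with Genespotter. The probes were GST-fused SH3 domains from four yeast species, produced in E. coli BL21(DE3), purified on glutathione Sepharose and incubated at 10 μg/ml overnight at 4°C on cellulose-bound synthetic 15-mer peptides with cysteines replaced by serines. Binding signal is the normalized, background-subtracted spot intensity averaged over replicates, and its arbitrary units differ between domains.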

AgBbc1 = biological target: AgBbc1
In short: as §1

AgBem1-D1 = biological target: AgBem1-D1
In short: as §1

AgBzz1-D1 = biological target: AgBzz1-D1
In short: as §1

AgBzz1-D2 = biological target: AgBzz1-D2
In short: as §1

AgCyk3 = biological target: AgCyk3
In short: as §1

AgFus1 = biological target: AgFus1
In short: as §1

AgHof1 = biological target: AgHof1
In short: as §1

AgHse1 = biological target: AgHse1
In short: as §1

AgLsb1 = biological target: AgLsb1
In short: as §1

AgLsb4 = biological target: AgLsb4
In short: as §1

AgMyo5 = biological target: AgMyo5
In short: as §1

AgNbp2 = biological target: AgNbp2
In short: as §1

AgRvs167 = biological target: AgRvs167
In short: as §1

AgSho1 = biological target: AgSho1
In short: as §1

AgSla1-D1-D2 = biological target: AgSla1-D1-D2
In short: as §1

AgSla1-D3 = biological target: AgSla1-D3
In short: as §1

CaAbp1-D1 = biological target: CaAbp1-D1
In short: as §1

CaAbp1-D2 = biological target: CaAbp1-D2
In short: as §1

CaBbc1 = biological target: CaBbc1
In short: as §1

CaBem1-D1 = biological target: CaBem1-D1
In short: as §1

CaBzz1-D1 = biological target: CaBzz1-D1
In short: as §1

CaBzz1-D2 = biological target: CaBzz1-D2
In short: as §1

CaCyk3 = biological target: CaCyk3
In short: as §1

CaFus1 = biological target: CaFus1
In short: as §1

CaHof1 = biological target: CaHof1
In short: as §1

CaHse1 = biological target: CaHse1
In short: as §1

CaLsb1 = biological target: CaLsb1
In short: as §1

CaLsb4 = biological target: CaLsb4
In short: as §1

CaMyo5 = biological target: CaMyo5
In short: as §1

CaNbp2 = biological target: CaNbp2
In short: as §1

CaRvs167 = biological target: CaRvs167
In short: as §1

CaRvs167-3 = biological target: CaRvs167-3
In short: as §1

CaSho1 = biological target: CaSho1
In short: as §1

CaSla1-D1-D2 = biological target: CaSla1-D1-D2
In short: as §1

CaSla1-D3 = biological target: CaSla1-D3
In short: as §1

ScAbp1 = biological target: ScAbp1
In short: as §1

ScBbc1 = biological target: ScBbc1
In short: as §1

ScBem1-D1 = biological target: ScBem1-D1
In short: as §1

ScBzz1-D1 = biological target: ScBzz1-D1
In short: as §1

ScBzz1-D2 = biological target: ScBzz1-D2
In short: as §1

ScCyk3 = biological target: ScCyk3
In short: as §1

ScFus1 = biological target: ScFus1
In short: as §1

ScHof1 = biological target: ScHof1
In short: as §1

ScHse1 = biological target: ScHse1
In short: as §1

ScLsb1 = biological target: ScLsb1
In short: as §1

ScLsb2 = biological target: ScLsb2
In short: as §1

ScLsb3 = biological target: ScLsb3
In short: as §1

ScLsb4 = biological target: ScLsb4
In short: as §1

ScMyo3 = biological target: ScMyo3
In short: as §1

ScMyo5 = biological target: ScMyo5
In short: as §1

ScNbp2 = biological target: ScNbp2
In short: as §1

ScPex13 = biological target: ScPex13
In short: as §1

ScRvs167 = biological target: ScRvs167
In short: as §1

ScSho1 = biological target: ScSho1
In short: as §1

ScSla1-D1-D2 = biological target: ScSla1-D1-D2
In short: as §1

ScSla1-D3 = biological target: ScSla1-D3
In short: as §1

SpAbp1-D1 = biological target: SpAbp1-D1
In short: as §1

SpBbc1 = biological target: SpBbc1
In short: as §1

SpBzz1-D1 = biological target: SpBzz1-D1
In short: as §1

SpBzz1-D2 = biological target: SpBzz1-D2
In short: as §1

SpCyk3 = biological target: SpCyk3
In short: as §1

SpHof1 = biological target: SpHof1
In short: as §1

SpHof1-2 = biological target: SpHof1-2
In short: as §1

SpHof1-3 = biological target: SpHof1-3
In short: as §1

SpHse1 = biological target: SpHse1
In short: as §1

SpLsb1 = biological target: SpLsb1
In short: as §1

SpLsb4 = biological target: SpLsb4
In short: as §1

SpMyo1 = biological target: SpMyo1
In short: as §1

SpNbp2 = biological target: SpNbp2
In short: as §1

SpPex13 = biological target: SpPex13
In short: as §1

SpRvs167 = biological target: SpRvs167
In short: as §1

SpSla1-D1-D2 = biological target: SpSla1-D1-D2
In short: as §1

SpSla1-D3 = biological target: SpSla1-D3
In short: as §1

FVLRYYILIPHEQWD
SPOT peptide array binding signal intensity (AgAbp1): 6
SPOT peptide array binding signal intensity (AgBbc1): ≤ 0
SPOT peptide array binding signal intensity (AgBem1-D1): 190
SPOT peptide array binding signal intensity (AgBzz1-D1): ≤ 0
SPOT peptide array binding signal intensity (AgBzz1-D2): 5.5
SPOT peptide array binding signal intensity (AgCyk3): 13.5
SPOT peptide array binding signal intensity (AgFus1): 1800
SPOT peptide array binding signal intensity (AgHof1): 5
SPOT peptide array binding signal intensity (AgHse1): 1200
SPOT peptide array binding signal intensity (AgLsb1): 3
SPOT peptide array binding signal intensity (AgLsb4): 334
SPOT peptide array binding signal intensity (AgMyo5): 1
SPOT peptide array binding signal intensity (AgNbp2): 82.5
SPOT peptide array binding signal intensity (AgRvs167): 2.5
SPOT peptide array binding signal intensity (AgSho1): 218
SPOT peptide array binding signal intensity (AgSla1-D1-D2): 14.5
SPOT peptide array binding signal intensity (AgSla1-D3): 2.75
SPOT peptide array binding signal intensity (CaAbp1-D1): 30.5
SPOT peptide array binding signal intensity (CaAbp1-D2): 78.5
SPOT peptide array binding signal intensity (CaBbc1): 0.25
SPOT peptide array binding signal intensity (CaBem1-D1): ≤ 0
SPOT peptide array binding signal intensity (CaBzz1-D1): 63
SPOT peptide array binding signal intensity (CaBzz1-D2): 36.8
SPOT peptide array binding signal intensity (CaCyk3): 5
SPOT peptide array binding signal intensity (CaFus1): 3930
SPOT peptide array binding signal intensity (CaHof1): 0.75
SPOT peptide array binding signal intensity (CaHse1): 174
SPOT peptide array binding signal intensity (CaLsb1): 6.5
SPOT peptide array binding signal intensity (CaLsb4): 31.5
SPOT peptide array binding signal intensity (CaMyo5): 31.5
SPOT peptide array binding signal intensity (CaNbp2): 595
SPOT peptide array binding signal intensity (CaRvs167): 216
SPOT peptide array binding signal intensity (CaRvs167-3): 119
SPOT peptide array binding signal intensity (CaSho1): 666
SPOT peptide array binding signal intensity (CaSla1-D1-D2): ≤ 0
SPOT peptide array binding signal intensity (CaSla1-D3): 163
SPOT peptide array binding signal intensity (ScAbp1): ≤ 0
SPOT peptide array binding signal intensity (ScBbc1): ≤ 0
SPOT peptide array binding signal intensity (ScBem1-D1): 14.5
SPOT peptide array binding signal intensity (ScBzz1-D1): 14
SPOT peptide array binding signal intensity (ScBzz1-D2): 28
SPOT peptide array binding signal intensity (ScCyk3): 35
SPOT peptide array binding signal intensity (ScFus1): 1310
SPOT peptide array binding signal intensity (ScHof1): ≤ 0
SPOT peptide array binding signal intensity (ScHse1): 1060
SPOT peptide array binding signal intensity (ScLsb1): ≤ 0
SPOT peptide array binding signal intensity (ScLsb2): 1.5
SPOT peptide array binding signal intensity (ScLsb3): 67
SPOT peptide array binding signal intensity (ScLsb4): 5
SPOT peptide array binding signal intensity (ScMyo3): 1.5
SPOT peptide array binding signal intensity (ScMyo5): 3
SPOT peptide array binding signal intensity (ScNbp2): 187
SPOT peptide array binding signal intensity (ScPex13): 7.5
SPOT peptide array binding signal intensity (ScRvs167): 9.83
SPOT peptide array binding signal intensity (ScSho1): 1100
SPOT peptide array binding signal intensity (ScSla1-D1-D2): 7.5
SPOT peptide array binding signal intensity (ScSla1-D3): 51
SPOT peptide array binding signal intensity (SpAbp1-D1): 59.5
SPOT peptide array binding signal intensity (SpBbc1): 2
SPOT peptide array binding signal intensity (SpBzz1-D1): 20.5

PSPSSSPPPIPKTAN
SPOT peptide array binding signal intensity (CaNbp2): 15.5
SPOT peptide array binding signal intensity (CaRvs167): ≤ 0
SPOT peptide array binding signal intensity (CaRvs167-3): 3
SPOT peptide array binding signal intensity (CaSho1): 5
SPOT peptide array binding signal intensity (CaSla1-D1-D2): 8.5
SPOT peptide array binding signal intensity (CaSla1-D3): ≤ 0
SPOT peptide array binding signal intensity (ScAbp1): 9
SPOT peptide array binding signal intensity (ScBbc1): ≤ 0
SPOT peptide array binding signal intensity (ScBem1-D1): ≤ 0
SPOT peptide array binding signal intensity (ScBzz1-D1): 4
SPOT peptide array binding signal intensity (ScBzz1-D2): 20
SPOT peptide array binding signal intensity (ScCyk3): ≤ 0
SPOT peptide array binding signal intensity (ScFus1): ≤ 0
SPOT peptide array binding signal intensity (ScHof1): ≤ 0
SPOT peptide array binding signal intensity (ScHse1): 50
SPOT peptide array binding signal intensity (ScLsb1): 1
SPOT peptide array binding signal intensity (ScLsb2): ≤ 0
SPOT peptide array binding signal intensity (ScLsb3): 24.5
SPOT peptide array binding signal intensity (ScLsb4): ≤ 0
SPOT peptide array binding signal intensity (ScMyo3): 2350
SPOT peptide array binding signal intensity (ScMyo5): 1200
SPOT peptide array binding signal intensity (ScNbp2): 6.5
SPOT peptide array binding signal intensity (ScPex13): ≤ 0
SPOT peptide array binding signal intensity (ScRvs167): 2
SPOT peptide array binding signal intensity (ScSho1): ≤ 0
SPOT peptide array binding signal intensity (ScSla1-D1-D2): ≤ 0
SPOT peptide array binding signal intensity (ScSla1-D3): 22.8
SPOT peptide array binding signal intensity (SpAbp1-D1): 8
SPOT peptide array binding signal intensity (SpBbc1): 5
SPOT peptide array binding signal intensity (SpBzz1-D1): 182
SPOT peptide array binding signal intensity (SpBzz1-D2): 0.5
SPOT peptide array binding signal intensity (SpCyk3): 1
SPOT peptide array binding signal intensity (SpHof1): ≤ 0
SPOT peptide array binding signal intensity (SpHof1-2): ≤ 0
SPOT peptide array binding signal intensity (SpHof1-3): 0.5
SPOT peptide array binding signal intensity (SpHse1): 2.5
SPOT peptide array binding signal intensity (SpLsb1): 1.5
SPOT peptide array binding signal intensity (SpLsb4): ≤ 0
SPOT peptide array binding signal intensity (SpMyo1): 1570
SPOT peptide array binding signal intensity (SpNbp2): 3
SPOT peptide array binding signal intensity (SpPex13): ≤ 0
SPOT peptide array binding signal intensity (SpRvs167): 1.17
SPOT peptide array binding signal intensity (SpSla1-D1-D2): 2
SPOT peptide array binding signal intensity (SpSla1-D3): 3
